PubChem BioAssay (NCATS)
Inconclusive results are not listed. Entries that show only a call come without a potency. Values without a mark were called inactive. Calls of active or inactive are those of the source. Calls come from the whole dose curve; as a rule, active = well fitted curve in the direction sought with a large enough effect; inconclusive = small, poorly fitted or top-dose-only effect, or another doubt; inactive = no such curve, though single readings can be large; an effect the other way counts as inactive or inconclusive.

Key:
[1] = system: UISO; assay: qHTS assay to identify novel small-molecules to repurpose for Merkel cell carcinoma treatment (AID 1296009); details: MCC and control cell lines, CellTiter-Glo viability, 72 h; series mostly up to 46 µM; note: nearly all actives have a fitted effect of over 60% in size
Summary of the method: (§1)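 Dose-response viability screen; 72 hr exposure at 37 degree celsius; CellTiter-Glo added, 10 min room temperature, luminescence read; RLUs scaled between no-cell and DMSO wells.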

[2] = system: WaGa; assay: as above; details: MCC and control cell lines, CellTiter-Glo viability, 72 h; series mostly up to 46 µM
Summary of the method: as §1

[3] = system: C33A; assay: Primary qHTS to identify gynecologic anti-cancer compounds using libraries of approved drugs and bioactive compounds (AID 1345084); details: Gynecologic cancer cell panel viability, ATPlite luminescence, 48 h; series mostly up to 57.5 µM; note: nearly all actives have a fitted effect of over 55% in size
Summary of the method: (§2)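 In this quantitative HTS, cell killing is estimated from loss of ATP-dependent luciferase light. Cells see five compound concentrations over a 48 h exposure.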

[4] = system: CAOV3; assay: as above; details: Gynecologic cancer cell panel viability, ATPlite luminescence, 48 h; series mostly up to 57.5 µM
Summary of the method: as §2

[5] = system: CASKI; assay: as above; details: Gynecologic cancer cell panel viability, ATPlite luminescence, 48 h; series mostly up to 57.5 µM
Summary of the method: as §2

[6] = system: Es-2; assay: as above; details: Gynecologic cancer cell panel viability, ATPlite luminescence, 48 h; series mostly up to 57.5 µM
Summary of the method: as §2

[7] = system: HeLa; assay: as above; details: Gynecologic cancer cell panel viability, ATPlite luminescence, 48 h; series mostly up to 57.5 µM
Summary of the method: as §2

[8] = system: Hek293T; assay: as above; details: Gynecologic cancer cell panel viability, ATPlite luminescence, 48 h, control line for the selectivity index; series mostly up to 57.5 µM
Summary of the method: as §2

[9] = system: JEG-3; assay: as above; details: Gynecologic cancer cell panel viability, ATPlite luminescence, 48 h; series mostly up to 57.5 µM
Summary of the method: as §2

[10] = system: OV90; assay: as above; details: Gynecologic cancer cell panel viability, ATPlite luminescence, 48 h; series mostly up to 57.5 µM
Summary of the method: as §2

[11] = system: PA-1; assay: as above; details: Gynecologic cancer cell panel viability, ATPlite luminescence, 48 h; series mostly up to 57.5 µM
Summary of the method: as §2

[12] = system: SKOV3; assay: as above; details: Gynecologic cancer cell panel viability, ATPlite luminescence, 48 h; series mostly up to 57.5 µM
Summary of the method: as §2

[13] = system: Tov-21-G; assay: as above; details: Gynecologic cancer cell panel viability, ATPlite luminescence, 48 h; series mostly up to 57.5 µM
Summary of the method: as §2

[14] = system: Tov112D; assay: as above; details: Gynecologic cancer cell panel viability, ATPlite luminescence, 48 h; series mostly up to 57.5 µM
Summary of the method: as §2

[15] = Drug repurposing screens with cells derived from glioblastoma tumor samples (AID 1345199); details: GBM patient neurospheres viability, ATP luminescence, 48 h; note: nearly all actives have a fitted effect of over 40% in size; note: potency is the fitted concentration of half-maximal effect
Summary of the method: (§3)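 Primary testing used CD133+ neurospheres from four GBM patients, seven concentrations, 48 h exposure and ATP-based viability; confirmation added three slower-growing patient lines.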

[16] = system: astro; assay: as above; details: viability, ATP luminescence, 48 h; series mostly up to 45.9 µM
Summary of the method: as §3

[17] = at 45.9 µM (top of the series), tumour line B
[18] = at 45.9 µM (top of the series), tumour line D
[19] = at 46 µM (top of the series), tumour line A
[20] = at 46.1 µM (top of the series), tumour line C

Row | SMILES | Potency [1] | Potency [2] | Potency [3] | Potency [4] | Potency [5] | Potency [6] | Potency [7] | Potency [8] | Potency [9] | Potency [10] | Potency [11] | Potency [12] | Potency [13] | Potency [14] | activity, negative = cell killing [15, 17] | activity, negative = cell killing [15, 18] | activity, negative = cell killing [15, 19] | activity, negative = cell killing [15, 20] | Potency [16] | Potency ([15]; tumour line A)
1 | CC(C)(C)c1nnc(NS(=O)(=O)c2ccccc2)s1 | inactive | inactive | inactive | inactive | inactive | inactive | inactive | inactive | inactive | inactive | inactive | inactive | inactive | inactive | -2.48% | -22.3% | -25.7% | -15.6% | inactive | –
2 | Cc1cccc(C)c1NC(=O)c1cc(S(N)(=O)=O)c(Cl)cc1O | inactive | inactive | inactive | inactive | inactive | inactive | inactive | inactive | inactive | inactive | inactive | inactive | inactive | inactive | -11.2% | -8.64% | – | -16.5% | inactive | 35.5 µM (active)
3 | CC(C)(C)C(O)/C=C/c1ccc2c(c1)OCO2 (centres undefined) | inactive | inactive | inactive | inactive | inactive | inactive | inactive | inactive | inactive | inactive | inactive | inactive | inactive | inactive | -14.2% | -29.5% | – | 10.3% | inactive | 15.8 µM (active)
4 | Nc1c(NC/C=C\COc2cc(CN3CCCCC3)ccn2)c(=O)c1=O | inactive | inactive | inactive | inactive | inactive | inactive | inactive | inactive | inactive | inactive | inactive | inactive | inactive | inactive | -4.69% | -28.9% | – | 3.18% | inactive | –
5 | COc1cc(C(=O)NC2CCCNC2)cc(OC)c1OC (centres undefined) | inactive | inactive | inactive | inactive | inactive | inactive | inactive | inactive | inactive | inactive | inactive | inactive | inactive | inactive | -2.35% | -10.6% | – | 15.7% | inactive | –
6 | CCOC(=O)c1ccc(OCCN2C[C@H](O)[C@@H](O)[C@H](O)[C@H]2CO)cc1 | inactive | inactive | inactive | inactive | inactive | inactive | inactive | inactive | inactive | inactive | inactive | inactive | inactive | inactive | 0.0726% | -4.04% | – | 1.63% | inactive | –
7 | COc1cc(NS(=O)(=O)c2ccc(N)cc2)nc(C)n1 | inactive | inactive | inactive | inactive | inactive | inactive | inactive | inactive | inactive | inactive | inactive | inactive | inactive | inactive | -1.01% | -8.58% | -28.7% | 5.24% | inactive | –
8 | CCOC(=O)[C@H](CCc1ccccc1)N[C@@H](C)C(=O)N(CC(=O)O)C1Cc2ccccc2C1 | inactive | inactive | inactive | inactive | inactive | inactive | inactive | inactive | inactive | inactive | inactive | inactive | inactive | inactive | -1.19% | -9.08% | – | 19.3% | inactive | –
9 | O=[N+]([O-])c1nccn1CO[C@@H](CO)[C@H](O)CO | inactive | inactive | inactive | inactive | inactive | inactive | inactive | inactive | inactive | inactive | inactive | inactive | inactive | inactive | -1.15% | -7.16% | – | -8.18% | inactive | –
10 | CCOC(=O)NNc1ccc(N(CC)CC(C)O)nn1 (centres undefined) | inactive | inactive | inactive | inactive | inactive | inactive | inactive | inactive | inactive | inactive | inactive | inactive | inactive | inactive | -1.62% | -9.84% | -25.2% | 10.8% | inactive | –
11 | CCOC(=O)NNc1nncc2ccccc12 | inactive | inactive | inactive | inactive | inactive | inactive | inactive | inactive | inactive | inactive | inactive | inactive | inactive | inactive | -5.14% | -7.16% | – | -13.4% | inactive | –
12 | O=C(O)CCC(=O)OC[C@@H](NC(=O)C(Cl)Cl)[C@H](O)c1ccc([N+](=O)[O-])cc1 | inactive | inactive | inactive | inactive | inactive | inactive | inactive | inactive | inactive | inactive | inactive | inactive | inactive | inactive | -13.2% | -13.5% | – | -13.1% | inactive | –
13 | O=C(OCC1(COC(=O)c2cccnc2)CCCC(COC(=O)c2cccnc2)(COC(=O)c2cccnc2)C1O)c1cccnc1 | inactive | inactive | inactive | inactive | inactive | inactive | inactive | inactive | inactive | inactive | inactive | inactive | inactive | inactive | -11.6% | -18.7% | – | 2.18% | inactive | –
